# Compounds with a hit are over-represented: about 4.6% of the library has one in this group of screens.
# AHR activator: AHR activators, primary screen, cell-based, luminescence, luciferase reporter, human | AHR-responsive luciferase reporter cells | activation, % at 5 µM | 2.5% of 320,000 active | AID 2796, 2010; in the data active = activation above about 47%;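 note: 0% = vehicle wells and 100% = reference agonist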
# Target sequence (P35869 whole entry, looked up): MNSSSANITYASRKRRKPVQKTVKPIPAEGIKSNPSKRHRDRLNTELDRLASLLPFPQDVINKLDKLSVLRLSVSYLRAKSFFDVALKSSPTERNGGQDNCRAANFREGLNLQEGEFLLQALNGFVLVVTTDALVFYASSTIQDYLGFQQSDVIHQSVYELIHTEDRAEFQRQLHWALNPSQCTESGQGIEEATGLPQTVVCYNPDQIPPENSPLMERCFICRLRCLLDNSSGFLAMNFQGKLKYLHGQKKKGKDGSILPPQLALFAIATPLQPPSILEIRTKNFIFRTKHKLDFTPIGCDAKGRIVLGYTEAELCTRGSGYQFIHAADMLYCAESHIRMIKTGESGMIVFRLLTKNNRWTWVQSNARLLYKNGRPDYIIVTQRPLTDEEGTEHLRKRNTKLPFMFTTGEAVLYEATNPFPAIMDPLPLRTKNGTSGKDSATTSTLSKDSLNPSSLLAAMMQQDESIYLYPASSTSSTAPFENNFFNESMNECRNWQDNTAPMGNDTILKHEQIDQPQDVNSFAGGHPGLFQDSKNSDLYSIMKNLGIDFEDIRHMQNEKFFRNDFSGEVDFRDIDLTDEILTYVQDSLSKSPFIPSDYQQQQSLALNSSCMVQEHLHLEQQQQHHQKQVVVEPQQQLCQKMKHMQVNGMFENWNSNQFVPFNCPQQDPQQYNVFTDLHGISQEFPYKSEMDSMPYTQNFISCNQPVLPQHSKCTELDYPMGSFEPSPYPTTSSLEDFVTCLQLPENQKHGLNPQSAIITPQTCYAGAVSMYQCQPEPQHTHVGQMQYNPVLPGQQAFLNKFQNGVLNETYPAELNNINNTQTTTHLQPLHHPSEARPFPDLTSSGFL
# HSF-1 act: HSF-1 activators, primary screen, NIH3T3-HGL cells, MG132 stress, luminescence, single point. NIH3T3-HGL HSF-1 luciferase reporter, 8 h; 100% = twice DMSO control signal. activation, % at 9 µM. 1.7% of 300,000 active. AID 504408, 2011;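 active = mean replicate activation of at least 50% with a set share of replicates each reaching 50%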;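 note: 0% = median of the neutral control wells and 100% = twice that signal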
# HSF1 inhib: HSF1 inhibitors in luciferase reporter cells, primary screen, cell-based, NIH3T3, luminescence; activity change, negative = inhibition, % at 7.5 µM (by protocol); AID 2098, 2009; 0.77% of 300,000 active; NIH3T3-HGL HSE-luciferase, MG132-induced, luminescence 8 h; stronger effect = lower value;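 active = more than half of replicate wells show activity change below -50%, luminescence cut by over half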;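 note: luciferase reports HSF-1 transcriptional activity via heat shock element; 0% = median of DMSO wells and -100% = zero luminescence signal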
# FXN GAA850 act: FXN promoter activators, primary screen, cell-based, luciferase luminescence, HEK293 lucGAA850; 0.56% of 360,000 active; activation, % at 6 µM; HEK293 lucGAA850 FXN promoter luciferase reporter, 24 h; percent of 10 µM SAHA response; AID 540364, 2011;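 active = activation above the average of all compounds screened plus 3 SD, cutoff fixed separately per campaign, cut at about 7.5% in these data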;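 note: 0% = DMSO wells and 100% = 10 µM SAHA wells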
# AHR act cf: AHR activators, confirmation, cell-based, luminescence, luciferase reporter, human | AID 2845, 2010 | 87% of 2,300 active | activation, % at 9 µM | human cells, AHR-responsive luciferase reporter | shares compounds with AHR activator; in the data active = activation above about 49%;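 note: HepG2 hepatoma cells carrying a DRE-driven firefly luciferase reporter; 0% = vehicle wells and 100% = reference agonist wells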
# PXR counter: human PXR activators, counter-screen for AHR activator project, cell-based, luciferase luminescence. shares compounds with AHR activator. cell-based PXR reporter. activation, % at 11.6 µM. 88% of 2,300 active; in the data active = activation above about 11%;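 note: human hepatoma DPX-2 cells expressing full-length human PXR; 0% = DMSO and 100% = reference agonist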
# * marks the source's active call; other numbers are inactive results; nt = no result given.
SMILES,AHR activator,HSF-1 act,HSF1 inhib,FXN GAA850 act,AHR act cf,PXR counter
Cc1cccc(N(CC(=O)NCc2ccccc2)C(=O)CCC(=O)Nc2nccs2)c1,4,11,-5,0,nt,nt
Cc1noc(C)c1S(=O)(=O)N1CCN(Cc2ccc3c(c2)OCO3)CC1,2,1,-1,1,nt,nt
Cc1ccc(C)c(N2CCN(C3CCCCC3NS(=O)(=O)c3ccccc3)CC2)c1 (stereo unspecified),0,6,1,3,nt,nt
O=C(/C=C/c1ccc(Cl)c([N+](=O)[O-])c1)Nc1ccc(N2CCCC2)cc1,84*,10,-1,2,95*,18*
O=C(Nc1cc(Cl)ccc1-n1cncn1)c1cccs1,84*,0,-6,1,116*,20*
Fc1cc(Br)ccc1Nc1nc2ccccc2n2nnnc12,131*,1,2,2,125*,28*
C/C(=N\Nc1nccnc1Cl)c1ccc(O)cc1,28,12,1,4,nt,nt
COc1cccc2[nH]c3c(N4CCCC(C)C4)ncnc3c12 (stereo unspecified),81*,8,6,2,97*,69*
CC(=O)n1c2ccccc2c2c1c1ccccc1n2C,109*,-5,-5,3,113*,22*
Cc1c(C)c2ccc(OCC(=O)Nc3ccc(N4CCC(C)CC4)cc3)cc2oc1=O,-1,-15,5,-2,nt,nt
CN1CCN(C(=O)CSc2nnc(COc3ccccc3)o2)CC1,1,25,7,-1,nt,nt
Cc1ccc(-c2csc(-c3c[nH]c4ccccc34)n2)c(C)c1,106*,22,5,0,115*,24*
COc1ccc2c(c1)CC/C2=N\NC(=O)c1ccccc1,2,18,10,6,nt,nt
CCN(CC)C(=O)c1sc(NC(=O)c2c(OC)cccc2OC)c(C#N)c1C,132*,15,-4,0,92*,173*
COc1cccc(C(=O)Nc2ccc3c(c2)OCO3)c1OC,103*,11,17,2,54*,70*
O=C(Nc1ccc(Cl)cc1)OCc1cn(-c2ccc(Cl)cc2)nn1,8,12,5,3,nt,nt
CCC(C)[C@H](NC(=O)OC(C)(C)C)C(=O)N/N=C/c1cccc2nccnc12 (stereo partly specified),1,-4,2,1,nt,nt
Cc1noc(C)c1COC(=O)c1ccccc1NC(=O)Cc1ccccc1,-4,23,17,2,nt,nt
Cc1c(NC(=O)c2ccco2)cccc1-c1nc2cccnc2s1,109*,-4,3,0,90*,14*
Cc1cc(C(=O)CSc2nc3ccc(Cl)cc3[nH]2)c(C)n1CC1CCCO1 (stereo unspecified),29,-1,2,-3,nt,nt
CCN(CC)C(=O)C1CCCN(c2ccc([N+](=O)[O-])cc2/C=N/NC(=O)c2ccccc2)C1 (stereo unspecified),1,-3,1,3,nt,nt
Cc1ccc(NC(=S)Nc2cccc3ccccc23)cc1F,84*,-62,-55*,3,75*,112*
COc1cc(OC)cc(-c2sc3ccc(OC)cc3c2-c2ccc(O)cc2)c1,35,nt,nt,4,nt,nt
COCCN1Cc2cccc(C(=O)Nc3ccc(C)cc3)c2C1=O,-14,19,3,5,nt,nt
C=CCn1c(SCC(=O)N2CCCC2)nc2c([nH]c3ccccc32)c1=O,86*,3,-5,1,98*,125*
SMILES,AHR activator,HSF-1 act,HSF1 inhib,FXN GAA850 act,AHR act cf,PXR counter
CC(=O)Nc1ccc2nc(-c3ccccn3)[nH]c2c1,35,36,22,3,nt,nt
CNC(=O)c1ccccc1Nc1ccc(SC(F)F)cc1,113*,5,8,3,97*,23*
CCCC(=O)Nc1ccc2c(c1)nc(CN1CCCC1)n2C,3,9,-3,1,nt,nt
Cc1ccc(N=Nc2c(O)[nH]c3ccc(F)cc23)cc1,114*,21,14,5,129*,22*
Cc1cc(N2CCCCC2)nc(-c2ccc(Br)cc2)n1,80*,-4,4,3,109*,3
Cc1cc2n(n1)SC(Nc1ccc(F)c(Cl)c1)N2 (stereo unspecified),89*,10,7,2,106*,52*
